Laboratory results taken from PubChem BioAssay (Tox21).
Results filed as inconclusive are left out. Where a call stands in place of a potency, no number is given. Active and inactive are the calls of the source. Calls come from the whole dose curve.

Molecular target: D(2) dopamine receptor (Homo sapiens) (UniProt P14416)
Test: Dopamine D2 receptor (DRD2) small molecule agonists, cell-based qHTS assay (AID 1963594); note: nearly all actives have a fitted effect of over 35% in size
Settings: HEK293-DRD2 cAMP HTRF, agonist mode, 30 min; series mostly up to 92.4 µM
Excerpt: National Center for Advancing Translational Sciences [NCATS]
Division of Preclinical Innovation [DPI]
U.S. Environmental Protection Agency [EPA]
National Institutes of Environmental Health Sciences [NIEHS]
National Toxicology Program [NTP]
U.S. Food and Drug Administration [FDA]
DRD2 is the D2 subtype of the dopamine receptor, which is coupled to Gi subtype of G protein-coupled receptor. This G protein-coupled receptor inhibits adenylyl cyclase activity. The DRD2-HEK293 cell line stably expressing D2 dopamine receptor can be used for screening agonists and antagonists of interactions between D2 and its ligands. The Hek293-DRD2 cAMP assay is based on HTRF technology. It measures changes of cAMP accumulation in response to Gi coupled GPCR activation or inhibition.
Tox21 Assay Protocol Summary:
DRD2-Hek293 cells were dispensed at 600 cells/3uL/well in 1536-well white plates using a Multidrop Dispenser. After the assay plates were incubated at a 37 C/5% CO2 incubator for 24 h, 1 uL of Ro20-1724 at final concentration of 0.1 mM was transferred to the assay plate by a Flying Reagent Dispenser. Following Ro20-1724 addition, 23 nL of compound dissolved in DMSO, positive controls or DMSO only was added to the assay plates via Wako pintool station. The assay plates were incubated at room temperature for 10 min. Next, 1 uL of NKH477 at 200nM was added into the plates. After the assay plates were incubated at room temperature for an additional 30 min, 2.5 ul/well of cAMP-d2 and 2.5 ul/well of anti-cAMP-cryptate were added respectively into the assay plates using a Flying Reagent Dispenser. The plates were incubated at room temperature for 1 h. The fluorescence intensity in the plates was measured at 340 nm excitation and 665 & 620 nm emission by an Envision plate reader.
Potency is the fitted concentration of half-maximal effect.

D(2) dopamine receptor (Homo sapiens), sequence (P14416 whole entry, looked up): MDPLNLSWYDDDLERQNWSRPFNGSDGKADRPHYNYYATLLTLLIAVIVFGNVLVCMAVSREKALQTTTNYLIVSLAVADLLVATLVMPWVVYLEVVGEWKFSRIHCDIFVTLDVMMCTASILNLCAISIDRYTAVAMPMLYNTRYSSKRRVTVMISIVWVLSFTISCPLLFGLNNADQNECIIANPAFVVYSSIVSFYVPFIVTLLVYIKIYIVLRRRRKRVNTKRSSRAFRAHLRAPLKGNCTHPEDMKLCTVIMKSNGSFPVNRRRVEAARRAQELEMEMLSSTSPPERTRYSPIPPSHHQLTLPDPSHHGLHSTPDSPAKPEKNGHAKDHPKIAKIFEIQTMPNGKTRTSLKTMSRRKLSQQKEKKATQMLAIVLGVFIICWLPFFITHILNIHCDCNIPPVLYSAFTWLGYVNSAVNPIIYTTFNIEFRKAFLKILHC

| Structure (SMILES) | Potency | activation |
| --- | --- | --- |
| CN(C)c1ccc(C(=O)c2ccc(N(C)C)cc2)cc1 | inactive | – |
| CCC(Br)(CC)C(=O)NC(N)=O | inactive | – |
| CCCCOCC1CO1 (stereo not given) | inactive | – |
| [Cl-].[Cl-].[Cl-].[Fe+3] | inactive | – |
| COC(=O)Nc1cccc(OC(=O)Nc2cccc(C)c2)c1 | inactive | – |
| CCCSC(=O)Cl | inactive | – |
| CCC1(c2ccccc2)CCC(=O)NC1=O (stereo not given) | inactive | – |
| CCOC(=O)C(O)(c1ccc(Cl)cc1)c1ccc(Cl)cc1 | inactive | – |
| c1ccc2c(c1)Oc1ccccc1O2 | inactive | – |
| OC(O)C(Cl)(Cl)Cl | inactive | – |
| Nc1ccc(-c2ccc(N)c(Cl)c2)cc1Cl | inactive | – |
| CCCCCCCCSC(=O)Oc1cc(Cl)nnc1-c1ccccc1 | inactive | – |
| COP(=O)(CCC(=O)NCO)OC | inactive | – |
| CC[N+](CC)(CC)CC | inactive | – |
| Cc1cc(Cl)ccc1N=CN(C)C | inactive | – |
| CCOP(=S)(OCC)Oc1nc(Cl)c(Cl)cc1Cl | inactive | – |
| N#CCCCCC#N | inactive | – |
| N#Cc1ccc(O)cc1 | inactive | – |
| CCCCCCCCCCCCCCCC[N+](C)(C)C | inactive | – |
| Cc1cc(O)ccc1Cl | inactive | – |

| Structure (SMILES) | Potency | activation |
| --- | --- | --- |
| O=[N+]([O-])CCO | inactive | – |
| C[C@H]1CCCC(=O)CCC/C=C/c2cc(O)cc(O)c2C(=O)O1 | inactive | – |
| O=[N+]([O-])c1cc(Cl)c(Cl)c(Cl)c1 | inactive | – |
| O=P(O)(Oc1ccccc1)Oc1ccccc1 | inactive | – |
| CCOc1nc(F)cc2nc(S(=O)(=O)Nc3c(Cl)cccc3Cl)nn12 | inactive | – |
| C=CCc1ccccc1O | inactive | – |
| Nc1ccc([N+](=O)[O-])cc1N | inactive | – |
| CCCCCCCCCCBr | inactive | – |
| Cc1cnc(C2=NC(C)(C(C)C)C(=O)N2)c(C(=O)O)c1 (stereo not given) | inactive | – |
| O=C1CCCO1 | inactive | – |
| CC[C@H](N)c1ccccc1 | inactive | – |
| CCCCCCCCn1sccc1=O | 42.8 µM (active) | – |
| CC(=O)C(C)(C)C | inactive | – |
| CC(C)=CC1C(C(=O)OCc2cccc(Oc3ccccc3)c2)C1(C)C (stereo not given) | inactive | – |
| CCOC(=O)Nc1cccc(OC(=O)Nc2ccccc2)c1 | inactive | – |
| CO[C@@H]1[C@H](OC(=O)NC(=O)CCl)CC[C@]2(CO2)[C@H]1[C@@]1(C)O[C@@H]1CC=C(C)C | – | 1.8% [at 19 µM] (inactive) |
| CCCCn1cc[n+](C)c1 | inactive | – |
| CCC(=O)C(CC(C)N(C)C)(c1ccccc1)c1ccccc1 (stereo not given) | inactive | – |
| OCCOCCO | inactive | – |
| C=CCN(CC=C)C(=O)C(Cl)Cl | inactive | – |
